Experimental findings from PubChem BioAssay (NCATS) are described below.

Structures are written as SMILES. Results filed as inconclusive are left out. Entries that show only a call come without a potency. The source made the active and inactive calls. Unless noted, calls follow the shape of the dose curve; as a rule, active = well fitted curve in the direction sought with a large enough effect; inconclusive = small, poorly fitted or top-dose-only effect, or another doubt; inactive = no such curve, though single readings can be large; an effect the other way counts as inactive or inconclusive.

Test [1] addresses Mitogen-activated protein kinase 10 (Mus musculus) (UniProt Q61831). As to the kind of experiment: JNK3 AlphaScreen Assay (AID 530; active = well fitted curve in either direction with a large enough effect, not every such curve was filed as active;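 also: kinase came from lysate of stimulated human HepG2 cells; signal reports phosphorylation of biotinylated GST-cJun 1-79 at Ser73 with 10 µM ATP; series mostly up to about 57 µM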). The procedure, abridged:
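Compound titrations were preincubated 15 minutes at room temperature with substrate, antibody and pre-activated JNK3-containing HepG2 lysate. Reactions were started with 10 uM ATP and stopped with EDTA-containing bead buffer for AlphaScreen detection.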
Background: Bead proximity is the source of the signal in Alpha formats.

The target in test [2] is Cytochrome P450 3A4 (Homo sapiens) (UniProt P08684). Briefly: qHTS Assay for Inhibitors and Substrates of Cytochrome P450 3A4 (AID 884). Also: potency is read from the fitted curve at half-maximal effect; nearly all actives have a fitted effect of over 50% in size. An outline of the steps: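 20 nM human CYP3A4 with 25 uM Luciferin-PPXE (at KM) in 200 mM KPO4, preincubated 10 min with compound; NADPH regeneration started a 60 min RT reaction. Luciferin detected by luminescence, normalized to 57 uM ketoconazole as full inhibition.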
Sequence of Cytochrome P450 3A4 (Homo sapiens) (P08684 whole entry, looked up): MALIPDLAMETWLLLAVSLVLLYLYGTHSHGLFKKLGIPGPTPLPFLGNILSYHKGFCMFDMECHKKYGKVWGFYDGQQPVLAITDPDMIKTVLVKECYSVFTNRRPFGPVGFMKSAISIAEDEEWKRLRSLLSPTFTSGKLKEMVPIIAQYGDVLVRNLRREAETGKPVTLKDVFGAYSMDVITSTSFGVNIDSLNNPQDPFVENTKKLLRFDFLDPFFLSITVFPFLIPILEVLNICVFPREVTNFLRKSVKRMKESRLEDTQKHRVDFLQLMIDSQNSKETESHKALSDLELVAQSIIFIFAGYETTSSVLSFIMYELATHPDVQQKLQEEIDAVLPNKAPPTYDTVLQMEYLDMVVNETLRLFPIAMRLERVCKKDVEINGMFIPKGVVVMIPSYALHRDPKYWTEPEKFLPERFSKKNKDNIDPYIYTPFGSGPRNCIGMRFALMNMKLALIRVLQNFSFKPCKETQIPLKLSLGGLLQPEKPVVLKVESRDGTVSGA
A general note: qHTS replaces the single test concentration by a dilution series.

Test [3] has the same target. As to the kind of experiment: qHTS Assay for Activators of Cytochrome P450 3A4 (AID 885). Also: nearly all actives have a fitted effect of over 65% in size. An outline of the steps:
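Human CYP3A4 (20 nM) with Luciferin-PPXE at 25 uM (its KM) in 200 mM KPO4; 10 min compound preincubation, then NADPH regeneration and 60 min reaction at RT. Luciferin read by luminescence; normalized to 57 uM ketoconazole full inhibition.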

Consider `COC(=O)c1ccc(C(NC(=O)OCc2ccccc2)/C(C)=C/[C@@H](C)C(=O)NCc2nn(-c3ccccc3)nc2C)cc1` (stereo partly drawn), for which the result in test [1] was inactive. In addition, in test [2], the Potency is 2.51 µM (active). Moreover, the Potency result in test [3] was “inactive”.
As for `COC(=O)c1ccc(C(NC(=O)OCc2ccccc2)/C(=C/[C@@H](C)C(=O)NCc2nc3ccccc3s2)c2cccnc2)cc1` (stereo partly drawn), the compound was classed as inactive in test [1]. For the same compound, the Potency in test [2] is 2 µM (active). Moreover, the Potency entry in test [3] was “inactive”.
As for `COC(=O)c1ccc(C(/C=C/[C@@H](C)C(=O)NCc2cc(C)n(C)n2)NC(=O)OCc2ccccc2)cc1` (stereo partly drawn), the outcome in test [1] was inactive. Moreover, the Potency in test [2] was 2 µM (active). For the same compound, the Potency result in test [3] was “inactive”.
Take `COC(=O)c1ccc(C(/C=C/[C@@H](C)C(=O)NCc2ccc(OC)c(O)c2)NC(=O)OCc2ccccc2)cc1` (stereo partly drawn): the compound was classed as inactive in test [1]. Besides, the Potency in test [2] was 6.31 µM (active). Further, the Potency result in test [3] is “inactive”.
With `CC(Cc1ccccc1)C(=O)NCc1ccncc1` (stereo not drawn), the call in test [1] was inactive. In addition, the Potency in test [2] was 2.51 µM (active). The Potency result in test [3] was “inactive”.
With `CCCCCCN(C(=O)CCCCCN1C(=O)NC(C2CCCCC2)C(C(=O)OCc2ccccc2)=C1C)C(C(=O)NCCCC)c1ccc(OCC(=O)OC)c(C(=O)OC)c1` (stereo not drawn), the call in test [1] was inactive. In addition, the Potency in test [2] was 3.16 µM (active). For the same compound, in test [3], the Potency result was “inactive”.
With `COC(=O)[C@@H]1C[C@H]1[C@@H](NC(=O)c1ccc(Br)cc1)c1ccccc1`, the result in test [1] was inactive. The Potency in test [2] was 25.1 µM (active). Also, the Potency entry in test [3] is “inactive”.
With `CC1(C(=O)NCC2CC2)C=CC2(CCCCC2)N1C(=O)c1ccccc1` (stereo not drawn), the compound was called inactive in test [1]. In addition, in test [2], the Potency was 7.94 µM (active). Also, the Potency result in test [3] is “inactive”.
For the compound `COC(=O)c1ccc(C(NC(=O)OCc2ccccc2)/C(F)=C/[C@@H](C)C(=O)Nc2ccc(OC)cc2)cc1` (stereo partly drawn), the call in test [1] was inactive. For the same compound, in test [2], the Potency was 2 µM (active). For the same compound, the Potency entry in test [3] was “inactive”.
As for `C[C@]1(C(=O)NCC2CC2)C=C[C@@H](Cc2ccccc2)N1C(=O)c1ccccc1`, in test [1], the compound was classed as inactive. For the same compound, the Potency in test [2] was 2 µM (active). Further, the Potency entry in test [3] is “inactive”.
With `CCC[C@@H]1C[C@@]1(CCC)[C@@H](NP(=O)(c1ccccc1)c1ccccc1)c1ccc(C(=O)OC)cc1`, in test [1], the outcome was inactive. The Potency in test [2] was 3.16 µM (active). For the same compound, the Potency entry in test [3] is “inactive”.
Regarding `CCCCCCN(C(=O)CCCCCN1C(=O)NC(c2ccccc2-c2ccccc2)C(C(=O)OCc2ccccc2)=C1C)C(C(=O)NCCCC)c1ccc(OCC(=O)OC)c(C(=O)OC)c1` (stereo not drawn), the compound was called inactive in test [1]. Besides, the Potency in test [2] was 6.31 µM (active). Also, in test [3], the Potency result is “inactive”.
For the compound `CC1(C(=O)NCCN2CCOCC2)C=CC2(CCCCC2)N1C(=O)c1ccccc1` (stereo not drawn), the call in test [1] was inactive. Also, the Potency in test [2] is 7.94 µM (active). In addition, the Potency entry in test [3] is “inactive”.
For the compound `CCCCCCN(C(=O)CCCCCN1C(=O)NC(c2ccc(C3CCCCC3)cc2)C(C(=O)OCc2ccccc2)=C1C)C(C(=O)NCCCC)c1ccc(OCC(=O)OC)c(C(=O)OC)c1` (stereo not drawn), the outcome in test [1] was inactive. Further, the Potency in test [2] is 2 µM (active). Further, in test [3], the Potency entry was “inactive”.
Take `COC(=O)c1ccc(C(/C=C/[C@@H](C)C(=O)N(C)Cc2ccccc2)NC(=O)OCc2ccccc2)cc1` (stereo partly drawn): in test [1], the compound was classed as inactive. The Potency in test [2] was 1.58 µM (active). Also, the Potency result in test [3] is “inactive”.
For the compound `CC(C)CC1(C(=O)NCCc2c[nH]c3ccccc23)C=CCN1C(=O)c1ccccc1` (stereo not drawn), in test [1], the call was inactive. The Potency in test [2] was 3.16 µM (active). Also, in test [3], the Potency result was “inactive”.
On to `COCCNC(=O)[C@@]1(C)C=C[C@@H](Cc2ccccc2)N1C(=O)c1ccccc1`, for which the result in test [1] was inactive. For the same compound, the Potency in test [2] is 7.94 µM (active). Further, in test [3], the Potency entry is “inactive”.
On to `CCCCNC(=O)C(c1ccc(OCC(=O)OC)c(C(=O)OC)c1)N(CCc1ccccc1)C(=O)CCCCCN1C(=O)NC(c2ccc(-c3ccccc3)cc2)C(C(=O)OCc2ccccc2)=C1C` (stereo not drawn), for which the result in test [1] was inactive. In test [2], the Potency was 5.01 µM (active). For the same compound, the Potency result in test [3] is “inactive”.
As for `COC(=O)c1ccc(C(NC(=O)OCc2ccccc2)/C(I)=C/[C@@H](C)C(=O)NCc2ccc(OC)c(O)c2)cc1` (stereo partly drawn), the outcome in test [1] was inactive. In addition, the Potency in test [2] is 3.16 µM (active). Moreover, in test [3], the Potency entry is “inactive”.
As to `COC(=O)c1ccc(C(NC(=O)OCc2ccccc2)/C(I)=C/[C@@H](C)C(=O)NCc2ccc(C)o2)cc1` (stereo partly drawn), in test [1], the compound was classed as inactive. Further, in test [2], the Potency was 10 µM (active). In test [3], the Potency entry is “inactive”.
For `COC(=O)c1ccc(C(NC(=O)OCc2ccccc2)/C(C)=C/[C@@H](C)C(=O)N[C@@H](CO)Cc2ccccc2)cc1` (stereo partly drawn), the call in test [1] was inactive. For the same compound, the Potency in test [2] is 3.16 µM (active). Also, the Potency result in test [3] was “inactive”.
With `C[C@H](NC(=O)[C@@H]1C[C@H]1[C@@H](NC(=O)OCc1ccccc1)c1ccccc1)c1ccccc1`, the outcome in test [1] was inactive. The Potency in test [2] was 12.6 µM (active). Further, the Potency result in test [3] was “inactive”.
Turning to `COC(=O)c1ccc(C(NC(=O)OCc2ccccc2)/C(=C/[C@@H](C)C(=O)N[C@@H](CO)Cc2ccccc2)c2cccnc2)cc1` (stereo partly drawn), the outcome in test [1] was inactive. The Potency in test [2] was 1 µM (active). Besides, in test [3], the Potency entry was “inactive”.
Regarding `COC(=O)c1ccc(C(NC(=O)OCc2ccccc2)/C(=C/[C@@H](C)C(=O)NCCc2c[nH]c3ccccc23)c2cccnc2)cc1` (stereo partly drawn), the outcome in test [1] was inactive. Moreover, the Potency in test [2] is 1.58 µM (active). In addition, the Potency result in test [3] was “inactive”.
Regarding `CC(C)CC1(C(=O)NCCN2CCOCC2)C=CCN1C(=O)c1ccccc1` (stereo not drawn), in test [1], the result was inactive. Also, in test [2], the Potency was 12.6 µM (active). The Potency result in test [3] is “inactive”.
`COC(=O)c1ccc(C(NC(=O)OCc2ccccc2)/C(=C/[C@@H](C)C(=O)N(C)C)c2cccnc2)cc1` (stereo partly drawn): the result in test [1] was inactive. Further, in test [2], the Potency is 5.01 µM (active). For the same compound, the Potency entry in test [3] was “inactive”.
